Each structure is given as a SMILES string. The campaign covered roughly 11,000 compounds. About 310 (2.8%) were called active. Cut-off read from the data, not from the text of the source: active = activity change below about -85%; inactive = the rest. The list comes from a sample in which actives are over-represented; it also holds similar structures and randomly drawn compounds.

For the experiment, the system named is intestinal alkaline phosphatase [Mus musculus]. Description: activators of mouse IAP, confirmation, biochemical, luminescence, single concentration (AID 434970). Conditions: purified mouse IAP, CDP-Star luminescence, 30 min, at 10 µM; activation factor: measured here: IAP activation factor, stronger effect = higher value; activity change, negative = activation: stronger effect = lower value.
As to `CC(C)CCNC(=O)NC(=O)CSc1nnc(COc2ccccc2Cl)o1`, the activation factor was 1.04 and the activity change, negative = activation was -4.3% (inactive).
Taken in the same sequence, the figures for `O=C(Cc1cccc2ccccc12)NNC(=O)Nc1cccc(Cl)c1` were 0.964 and 3.65% (inactive).
As for `CCc1ccc(NC(=O)NC2CCCCCCC2)cc1`, the activation factor turned out to be 3.13 and the activity change, negative = activation is -213% (active).
Taken in the same sequence, the figures for `CCOC(=O)C1=CN(Cc2cccc(F)c2)S(=O)(=O)NC1c1ccc(F)c(Cl)c1` (stereo unspecified) were 0.881 and 11.9% (inactive).
For the molecule `Cc1ccc(SCCCn2cnc3ccccc3c2=O)cc1`, the activation factor is 0.958 and the activity change, negative = activation is 4.25% (inactive).
With `COc1cc(NC(=O)NC2Cc3ccccc3C2)cc(OC)c1`, the activation factor turned out to be 2.69 and the activity change, negative = activation is -169% (active).
Taken in the same sequence, the figures for `CC1CCCN(C(=O)C2(NC(=O)Nc3cccc(F)c3)CCCCC2)C1` (stereo unspecified) were 1.81 and -81.1% (inactive).
Turning to `COc1cc(/C=N/NC(N)=O)cc(Br)c1OCc1ccccc1C`, the activation factor turned out to be 0.961 and the activity change, negative = activation was 3.9% (inactive).
The corresponding values for `CCCc1n[nH]c2c1/C(=N\O)CCC2` are 1.05 and -5.35% (inactive).
Taken in the same sequence, the figures for `CCCn1c(Cc2ccccc2)nnc1SCC(=O)N1CCOCC1` were 0.955 and 4.5% (inactive).
Taken in the same sequence, the figures for `FC(F)Sc1ccc(NC(=S)NC2CCC(NC(=S)Nc3ccc(SC(F)F)cc3)CC2)cc1` (stereo unspecified) were 2.35 and -135% (active).
For the molecule `COc1ccc(Cl)cc1C(=O)NCc1cnn(C)c1C`, the activation factor was found to be 0.932 and the activity change, negative = activation was 6.75% (inactive).
Taken in the same sequence, the figures for `NC(=O)C1CCN(CC(=O)Nc2ccccn2)CC1` were 0.922 and 7.8% (inactive).
In the case of `Cc1ccc(NC(=O)C2C(c3ccccc3)C2(Cl)Cl)c(C)c1` (stereo unspecified), the activation factor is 1.59 and the activity change, negative = activation is -59.4% (inactive).
Taken in the same sequence, the figures for `COc1ccc(C2(CNC(=O)Cc3ccc(OC)c(OC)c3)CCOCC2)cc1` were 0.999 and 0.05% (inactive).
The corresponding values for `CSc1ccccc1NC(=O)Nc1ccc(F)c(Cl)c1` are 1.83 and -83.2% (inactive).
Take `CC(C)(C)OC(=O)CC[C@@H](C(=O)NCCCCCCCCCCC(=O)N1CCN(C(=O)OC(C)(C)C)CC1)n1cc(CCCCCNC(=O)OC(C)(C)C)nn1`: the activation factor came to 1.51 and the activity change, negative = activation is -51% (inactive).
For the molecule `CNC[C@@H]1Oc2ccc(NC(=O)Nc3cccc4ccccc34)cc2C(=O)N([C@@H](C)CO)C[C@@H]1C`, the activation factor is 2.43 and the activity change, negative = activation was -143% (active).
Taken in the same sequence, the figures for `COc1ccc(C2CC(c3ccc(C(F)(F)F)cc3)=NN2c2ccc(S(N)(=O)=O)cc2)cc1` (stereo unspecified) were 1.37 and -36.7% (inactive).
For the molecule `N#Cc1ccc(N2CCN(c3ccc(F)cc3)CC2)cc1`, the activation factor was determined as 0.995 and the activity change, negative = activation was 0.5% (inactive).
With `COC(=O)[C@@]1(C)[C@H]2C(=O)N(Cc3ccccc3)C(=O)[C@H]2[C@H]2CN=C(SC)N21`, the activation factor stood at 1.09 and the activity change, negative = activation is -9.05% (inactive).
Taken in the same sequence, the figures for `Cc1ccccc1-c1cc(C(=O)NCc2cccc(Br)c2)n(CC2CC(c3cccnc3)=NO2)n1` (stereo unspecified) were 1.56 and -55.5% (inactive).
Regarding `COc1ccc(/C=N/NC(=O)c2cc(-c3ccccc3OC)nc3ccccc23)cc1COC(C)=O`, the activation factor amounted to 0.929 and the activity change, negative = activation was 7.05% (inactive).
As for `COc1cccc(C(=O)OCC(=O)Nc2ccccc2N2CCOCC2)c1`, the activation factor is 0.909 and the activity change, negative = activation is 9.1% (inactive).
Taken in the same sequence, the figures for `Cc1nn(Cc2ccc(Cl)cc2)c(C)c1NC(=O)c1c(-c2ccccc2)noc1C` were 1.03 and -2.7% (inactive).
The corresponding values for `Cc1cccc(NC(=O)CC2NC3CCCCC3NC2=O)c1` (stereo unspecified) are 0.974 and 2.55% (inactive).
Taken in the same sequence, the figures for `CC(C)C(OC(=O)c1ccco1)C(=O)NC1CCCCC1` (stereo unspecified) were 0.964 and 3.65% (inactive).
Turning to `Cc1ccc(C)c(NC(=S)NC2CC3CCCC(C2)N3CC(C)C)c1` (stereo unspecified), the activation factor came to 1.24 and the activity change, negative = activation was -23.9% (inactive).
Taken in the same sequence, the figures for `O=C(c1cc(NC(=O)C23CC4CC(CC(C4)C2)C3)cc(NC(=O)C23CC4CC(CC(C4)C2)C3)c1)N1CCCCC1` were 2.06 and -106% (active).
The corresponding values for `Cc1ccc(NC(=O)C2CC(=O)Nc3nc4ccccc4n32)c(C)c1` (stereo unspecified) are 2.57 and -157% (active).
On to `CC1C(C)C(O)(c2ccccc2)CCN1C` (stereo unspecified), for which the activation factor was 0.956 and the activity change, negative = activation was 4.35% (inactive).
Regarding `C#CCOCCOCCOCCNc1nc(N2CCN(C(=O)CCCCCCCCCCNC(=O)[C@@H](CCC(=O)O)n3cc(CCCCCN)nn3)CC2)nc(N2CCN(C(=O)CCCCCCCCCCNC(=O)[C@H]([C@@H](C)CC)n3cc(CCCCCN)nn3)CC2)n1`, the activation factor worked out at 2.75 and the activity change, negative = activation is -176% (active).
As to `Cc1cc(C)cc(NC(=O)CCc2nc3ccccc3[nH]2)c1`, the activation factor came out at 1.04 and the activity change, negative = activation was -3.9% (inactive).
Taken in the same sequence, the figures for `CC[C@]12c3[nH]c4ccc(Cl)cc4c3CCN1C(=O)[C@@H](CC(=O)NCCC1=CCCCC1)C[C@@H]2C(=O)N1CCN(C(=O)c2ccco2)CC1` were 1.08 and -8.45% (inactive).
Taken in the same sequence, the figures for `C1=C[C@H]2CC[C@@H]1N(c1ccccc1)O2` were 0.976 and 2.4% (inactive).
Regarding `O=C(COC(=O)c1cccnc1SCC(=O)NCc1ccccc1)NCc1ccccc1`, the activation factor amounted to 0.985 and the activity change, negative = activation was 1.5% (inactive).
`COC(=O)c1cn(CC(=O)NC2CCCCC2)c2ccccc12`: the activation factor was 1.04 and the activity change, negative = activation was -3.9% (inactive).
`O=C(c1ccco1)N1CCN(C(=O)C2CCN(S(=O)(=O)c3cnc[nH]3)CC2)CC1`: the activation factor amounted to 0.909 and the activity change, negative = activation is 9.15% (inactive).
